# The list is not random: actives were taken first. Their share in the collection is about 11%.
# Pf growth 96h: inhibits malaria parasite growth, 96 h; P. falciparum luciferase reporter growth, 96 h; Potency, µM (highest dose often 28.7 µM), without a hit: top-dose activity change, negative = inhibition, hits mostly inhibitors; hit rate 6.9% among 320,000; also: % is scaled to controls: 0 for no effect and ±100 for the full control effect
#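 Compounds incubated with erythrocytes infected by luciferase-expressing P. falciparum (2% hematocrit, 0.05% parasitemia final) for 96 hours, 37 C in 5% CO2. Growth inhibition scored as decreased luciferase luminescence.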
# Pf growth 48h: inhibits P. falciparum growth in the first generation, 48 h; P. falciparum luciferase growth in erythrocytes, 48 h; Potency, µM (titrated, usually from 28.7 µM), for the others: at the highest dose activity change, negative = inhibition, actives largely listed as inhibitors; hit rate 5.9% among 310,000; AID 504832; also: % is scaled to controls: 0 for no effect and ±100 for the full control effect
#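 Parasite viability was followed by luminescence of a genomically integrated firefly luciferase. Cultures held 0.1% parasitemia at 2% hematocrit (final), incubated under 5% CO2 at 37 C.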
# Sm TGR block: S. mansoni TGR enzyme inhibition | Potency, µM (titrated, usually from 114 µM), inactives show top-dose activity change, negative = inhibition, actives largely listed as inhibitors | purified TGR, DTNB reduction, TNB absorbance 405 nm | AID 485364 | hit rate 3% among 360,000; also: % is scaled to controls: 0 for no effect and ±100 for the full control effect; nearly all actives have a fitted effect of over 60% in size
#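 TGR 20 nM + NADPH 100 uM (dispensed conc.), cpd preinc 15 min RT; start with NADPH (500 uM addition) then DTNB (15 mM addition). Kinetic TNB absorbance, 405 nm filter. Four-parameter Hill fit across titration.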
# NS1 function inh: influenza NS1 inhibition; Potency, µM (highest dose often 46.1 µM), inactives show at the top dose activity, positive = more growth; hit rate 0.4% among 270,000; calls by dose curve; also: actives are rising curves; nearly all actives have a fitted effect of over 50% in size
#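 OD600 was taken as the measure of yeast growth restored by compound in an NS1-expressing S. cerevisiae strain. Cells had been washed out of glucose medium and diluted 1:100 into galactose -URA medium, pH 6.0.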
# AMA1 RON2 block: disrupts binding of P. falciparum AMA1 to RON2. AlphaScreen AMA1-biotinylated RON2 peptide binding. Potency, µM (series often up to 58.2 µM), for inactives: at the top dose activity change, negative = inhibition, hits mostly inhibitors. hit rate 0.2% among 360,000. AID 720542;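 also: 0% = vehicle wells and -100% = peptide control; nearly all actives have a fitted effect of over 45% in size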
#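 AMA1 (3D7) with his tag at 25 nM final met compounds first, then biotinylated RON2 peptide at 25 nM; detection used donor plus acceptor beads, 10 µg/mL apiece, read by AlphaScreen after 30 min at room temperature.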
# Starred values were filed as active, the others as inactive; i = inactive; ? = inconclusive; nt = no result shown; [ ] = remark or other dose. Unless noted, calls follow the shape of the dose curve; as a rule, active = well fitted curve in the direction sought with a large enough effect; inconclusive = small, poorly fitted or top-dose-only effect, or another doubt; inactive = no such curve, though single readings can be large; an effect the other way counts as inactive or inconclusive. Potency is read from the fitted curve at half-maximal effect.
SMILES,Pf growth 96h,Pf growth 48h,Sm TGR block,NS1 function inh,AMA1 RON2 block
Nc1ccn([C@@H]2O[C@H](CO)[C@H](O)C2(F)F)c(=O)n1,1.5µM*,1.9µM*,nt,nt,nt
O=C(CCOc1ccccc1)Nc1ccnn1C1CCN(Cc2ccccc2)CC1,?,-11%,-22%,0%,0%
COC(=O)C1=CN(C(C)C)C=C(C(=O)OC)C1c1cc2c(cc1Br)OCO2,3.7µM*,?,-7%,-3%,26%
CC(=O)N1N=C(c2cccs2)CC1c1cccs1 (stereo unspecified),30%,1%,-8%[57.1 µM],-1%,12%
COc1ccc(C(CNC(=O)c2nn(-c3ccccc3)c(=O)c3ccccc23)N2CCOCC2)cc1 (stereo unspecified),10µM*,-49%,-1%,nt,0%
CCNc1ccc(Br)cc(C(=O)/C=C/c2c(Cl)cccc2Cl)c1=O,?,?,0.89µM*,-9%,?
COc1ccc(CNC(=O)COC(=O)c2cc(-c3ccc(Cl)s3)nc3ccccc23)cc1,nt,-5%,1%,7%,0%
O=C(NNC(=O)c1cccc(S(=O)(=O)N2CCc3ccccc32)c1)c1ccccc1,-3%,2%,-18%,nt,52%
O=C(CNC(=O)c1cccs1)N/N=C/c1ccccc1[N+](=O)[O-],0%,107%,8%,8%,14%
O=S1(=O)CCC(NC2CCCC2)C1 (stereo unspecified),33%,30%,-13%,1%,21%
CCC(C(=O)Nc1ccccc1OC)n1nc(C)c2sc3ccccc3c2c1=O (stereo unspecified),nt,nt,21%,nt,nt
Cc1csc2nc(-c3ccc(NS(=O)(=O)c4cccc(F)c4)cc3)cn12,nt,nt,-6%,nt,nt
CCOc1ccc(S(=O)(=O)NCCC(=O)NCCc2ccc(OCC)c(OCC)c2)cc1,?,-26%,3.2µM*,nt,6%
CC(C)(C)NC(=S)N/N=C/c1cc(Br)c(O)c(Br)c1,7.4µM*,?,-23%,-40%,70%
COc1ccc(/C=N/n2cnc3c([nH]c4ccc(C)cc43)c2=O)cc1CN1CCCC1,?,?,2%,1%,-3%
COc1cc(NC(=O)c2cccc(C)c2)c(OC)cc1NC(=O)CN1CCOCC1,-1%,?,2%,nt,-4%
Cc1cccc(C)c1OCC(=O)Nc1ccc2c(c1)OCCO2,12µM*,27%,0%,-10%,0%
Cc1ccc(-n2nnnc2SCC(=O)NCC2(N3CCOCC3)CCCCC2)c(C)c1,?,13µM*,-6%,nt,13%
CCCOc1nc2c(c(=O)n(C)c(=O)n2C)n1CC,2.1µM*,25%,0%,-17%,nt
CCc1ccc(NC(=S)NC2CC3CCCC(C2)N3Cc2ccccc2)cc1 (stereo unspecified),?,6.6µM*,nt,8%,-5%
Cc1nc2nc(N)nn2c(C)c1C/C=C/c1ccccc1,-10%,i,16µM*,nt,0%
Cc1ccc(NCC(=O)c2ccc([N+](=O)[O-])cc2)cc1,?,?,16µM*,nt,-26%
Cc1cccc(NS(=O)(=O)c2ccc(C)c(C(=O)N(C)C)c2)c1,0%,-6%,-1%,nt,-6%
CC(Cc1cccs1)NCc1ccccc1 (stereo unspecified),-6%,367%,-1%,nt,1%
COC(=O)C1=C(c2ccc(-c3ccccc3)c(F)c2)C[C@@H]2CC[C@H]1N2C(=O)NCCOc1ccc(OC)cc1,?,7.4µM*,-6%,nt,-26%
SMILES,Pf growth 96h,Pf growth 48h,Sm TGR block,NS1 function inh,AMA1 RON2 block
COc1ccc(OC)c(CN2CCN(C(=O)CCNC(=O)c3ccc(Br)cc3)CC2)c1,0%,-6%,-10%,nt,-28%
Cc1ccc(N/C(C(Cl)=C(Cl)Cl)=C(/Cl)[N+](=O)[O-])c(C)c1,?,?,7.9µM*,-86%,?
Cc1nn(-c2ccccc2)c(N)c1C1(O)C(=O)Nc2ccc([N+](=O)[O-])cc21 (stereo unspecified),-14%,3%,1%,2%,-6%
CC(=O)Nc1cc(NC(C)=O)cc(C(=O)OCC(=O)N(c2ccccc2)C2CCS(=O)(=O)C2)c1 (stereo unspecified),-27%,-2%,-13%,nt,5%
CCOC(=O)c1cc2occc2n1CC(=O)N1CCCc2ccccc21,i,9.3µM*,8.9µM*,4%,-17%
Cc1ccc(OCCn2cnc(Cl)c2Cl)cc1,?,-20%,nt,-12%,-1%
COc1cccc(N2CC(NC(=O)c3ccc(S(=O)(=O)N4CCCCC4)cc3)CC2=O)c1 (stereo unspecified),nt,nt,15%,nt,nt
Cc1ccc(S(=O)(=O)N2CCN(c3nc4ccccc4nc3-n3nc(C)cc3C)CC2)cc1,17%,10µM*,1%,-68%,35%
Cc1cc(C)c(S(=O)(=O)NC(C)C)c(C)c1-n1cnnn1,-13%,6%,13%,1%,23%
O=C(COc1ccc(Cl)cc1Cl)NCCN1CCCC1,nt,nt,nt,nt,-8%
Cc1ccc2c(c1)c(C)c(C)n2CC(O)Cn1nnc2ccccc21 (stereo unspecified),?,31%,0%,-53%,7%
CCC1=C(OC(=O)N(CC)CC)N2C(=O)OC(=NCCc3c[nH]c4ccccc34)[C@]2(C)[C@H]2C1=CC[C@H]1C(=O)N(C)C(=O)[C@H]12,?,10µM*,-1%,-4%,-22%
Cc1ccc(OCC(=O)OC2=C(C(=O)c3ccccc3)N(C)S(=O)(=O)c3ccccc32)cc1,nt,nt,32µM*,nt,nt
COC(=O)c1cc(OC)c(OC)cc1NC(=O)c1cccc(C)c1,-17%,?,nt,1%,-13%
Cc1ccsc1C(=O)OCC(=O)Nc1ccc(Cl)cn1,nt,nt,nt,nt,-5%
c1ccc(C(c2nnnn2C2CCCC2)N2CCCCCC2)nc1 (stereo unspecified),-3%,nt,0%,0%,1%
Cc1ccc(C(=O)Nc2cc(C(F)(F)F)ccc2N2CCCCC2)cc1[N+](=O)[O-],19%,13µM*,-3%,-1%,0%
CCSc1ccc([C@@H]2[C@H]3C(=O)N(C)C(=O)[C@H]3[C@]3(C(=O)OC)CCCCN23)cc1OC,?,10µM*,0%,nt,-13%
CCCSCCCNC(=O)CN1C(=O)COc2ccc(S(=O)(=O)N3CCC(C)CC3)cc21,nt,nt,5.6µM*,nt,nt
CCc1cccc(-n2c(=O)c3cccnc3n2CC(=O)Nc2ccccc2C(=O)OC)c1,nt,nt,7%,nt,nt
Cc1ccc(CNC(=O)c2cn(C3CCCC3)c(=O)c3c2c2ccccc2n3C)o1,12%,?,8.9µM*,-36%,nt
O=C1N/C(=N\c2ccccn2)SC1Cc1ccc(Cl)cc1 (stereo unspecified),21%,-7%,7%[57.1 µM],4%,2%
CC(=O)c1cccc(NC(=O)c2ccc(-n3c(C)nnc3C)cc2)c1,nt,nt,-2%,nt,nt
COc1ccc(CCn2c(N)c(S(=O)(=O)c3cccs3)c3nc4ccccc4nc32)cc1OC,?,9.3µM*,-9%,-36%,7%

# Screening results from PubChem.
